As a reminder, the inhibition is the drop in the measured response relative to a control, in per cent.

Here are results for three molecules from ChEMBL document CHEMBL1961873, “Compounds: GSK PKIS; Assays: Nanosyn kinase panel” (2012).

Test [1] deals with SRSF protein kinase 1 (Homo sapiens) (UniProt Q96SB4). The settings on record: at 0.1 µM.
The target is the same in test [2]. The settings on record: at 1 µM.
Test [3] deals with Phosphatidylinositol 4,5-bisphosphate 3-kinase catalytic subunit alpha isoform (Homo sapiens) (UniProt P42336). The settings on record: at 0.1 µM.
Phosphatidylinositol 4,5-bisphosphate 3-kinase catalytic subunit alpha isoform (Homo sapiens), sequence (P42336 whole entry, canonical isoform): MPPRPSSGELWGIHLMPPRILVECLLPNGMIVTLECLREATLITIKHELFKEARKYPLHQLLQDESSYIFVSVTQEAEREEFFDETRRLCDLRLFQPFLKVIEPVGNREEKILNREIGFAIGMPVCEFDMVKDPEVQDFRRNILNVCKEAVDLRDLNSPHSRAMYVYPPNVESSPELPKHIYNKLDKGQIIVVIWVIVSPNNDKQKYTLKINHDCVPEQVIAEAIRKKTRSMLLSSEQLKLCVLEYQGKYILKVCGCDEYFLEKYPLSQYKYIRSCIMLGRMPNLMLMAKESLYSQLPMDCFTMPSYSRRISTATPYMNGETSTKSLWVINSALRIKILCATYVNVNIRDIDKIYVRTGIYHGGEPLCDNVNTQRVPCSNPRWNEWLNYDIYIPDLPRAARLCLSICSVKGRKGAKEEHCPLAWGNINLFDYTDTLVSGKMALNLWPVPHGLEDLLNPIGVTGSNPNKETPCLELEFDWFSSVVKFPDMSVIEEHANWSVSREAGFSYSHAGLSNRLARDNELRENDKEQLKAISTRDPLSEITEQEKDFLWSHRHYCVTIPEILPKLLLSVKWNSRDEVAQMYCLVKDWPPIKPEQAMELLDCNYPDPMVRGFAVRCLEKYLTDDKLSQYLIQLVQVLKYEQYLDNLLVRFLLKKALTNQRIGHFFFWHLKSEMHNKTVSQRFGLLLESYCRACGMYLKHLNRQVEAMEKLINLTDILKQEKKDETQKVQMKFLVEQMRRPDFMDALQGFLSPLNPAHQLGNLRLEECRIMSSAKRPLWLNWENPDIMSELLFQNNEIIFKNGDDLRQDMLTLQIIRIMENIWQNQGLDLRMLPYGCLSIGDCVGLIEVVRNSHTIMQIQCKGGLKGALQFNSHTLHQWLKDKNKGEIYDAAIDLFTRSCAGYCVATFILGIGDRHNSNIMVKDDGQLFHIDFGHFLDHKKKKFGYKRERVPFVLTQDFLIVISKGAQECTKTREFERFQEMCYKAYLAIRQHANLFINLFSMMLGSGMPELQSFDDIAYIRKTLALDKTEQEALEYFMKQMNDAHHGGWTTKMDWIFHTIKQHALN
Test [4] shares this target. The settings on record: at 1 µM.
The target of test [5] is T1, Phosphatidylinositol 4,5-bisphosphate 3-kinase catalytic subunit delta isoform (Homo sapiens) (UniProt O00329).
T1 sequence (whole entry): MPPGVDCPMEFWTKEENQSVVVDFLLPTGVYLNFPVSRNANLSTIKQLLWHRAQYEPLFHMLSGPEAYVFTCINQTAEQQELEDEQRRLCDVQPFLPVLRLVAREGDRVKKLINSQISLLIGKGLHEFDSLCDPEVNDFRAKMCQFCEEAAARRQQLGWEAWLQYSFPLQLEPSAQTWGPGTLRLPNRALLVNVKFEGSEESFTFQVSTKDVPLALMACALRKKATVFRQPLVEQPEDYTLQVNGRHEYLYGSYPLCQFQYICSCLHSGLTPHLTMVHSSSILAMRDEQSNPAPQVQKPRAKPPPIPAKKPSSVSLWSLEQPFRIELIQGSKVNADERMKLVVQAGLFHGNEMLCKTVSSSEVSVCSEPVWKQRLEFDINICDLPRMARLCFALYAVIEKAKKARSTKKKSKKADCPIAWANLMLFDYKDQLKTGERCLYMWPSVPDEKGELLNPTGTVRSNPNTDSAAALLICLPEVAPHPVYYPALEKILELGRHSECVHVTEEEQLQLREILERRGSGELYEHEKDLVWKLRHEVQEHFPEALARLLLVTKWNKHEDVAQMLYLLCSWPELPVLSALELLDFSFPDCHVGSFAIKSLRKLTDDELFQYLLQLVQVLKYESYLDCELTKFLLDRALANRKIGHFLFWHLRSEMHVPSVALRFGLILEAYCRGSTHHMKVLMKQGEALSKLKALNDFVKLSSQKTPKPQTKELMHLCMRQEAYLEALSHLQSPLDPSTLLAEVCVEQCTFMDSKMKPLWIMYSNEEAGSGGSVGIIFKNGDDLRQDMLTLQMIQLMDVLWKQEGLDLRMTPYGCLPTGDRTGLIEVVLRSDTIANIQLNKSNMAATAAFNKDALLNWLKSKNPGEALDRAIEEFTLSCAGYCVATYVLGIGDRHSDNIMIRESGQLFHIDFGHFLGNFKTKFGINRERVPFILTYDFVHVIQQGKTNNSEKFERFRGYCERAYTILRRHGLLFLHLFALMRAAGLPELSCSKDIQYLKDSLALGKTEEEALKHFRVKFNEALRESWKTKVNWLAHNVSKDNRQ
The settings on record: at 0.1 µM.

Test [6] has as its target T1, Phosphatidylinositol 4,5-bisphosphate 3-kinase catalytic subunit delta isoform (Homo sapiens). The settings on record: at 1 µM.
In test [7] the target is Phosphatidylinositol 4-kinase beta (Homo sapiens) (UniProt Q9UBF8). The settings on record: at 0.1 µM.
Phosphatidylinositol 4-kinase beta (Homo sapiens), sequence (Q9UBF8 2-816 limits assumed): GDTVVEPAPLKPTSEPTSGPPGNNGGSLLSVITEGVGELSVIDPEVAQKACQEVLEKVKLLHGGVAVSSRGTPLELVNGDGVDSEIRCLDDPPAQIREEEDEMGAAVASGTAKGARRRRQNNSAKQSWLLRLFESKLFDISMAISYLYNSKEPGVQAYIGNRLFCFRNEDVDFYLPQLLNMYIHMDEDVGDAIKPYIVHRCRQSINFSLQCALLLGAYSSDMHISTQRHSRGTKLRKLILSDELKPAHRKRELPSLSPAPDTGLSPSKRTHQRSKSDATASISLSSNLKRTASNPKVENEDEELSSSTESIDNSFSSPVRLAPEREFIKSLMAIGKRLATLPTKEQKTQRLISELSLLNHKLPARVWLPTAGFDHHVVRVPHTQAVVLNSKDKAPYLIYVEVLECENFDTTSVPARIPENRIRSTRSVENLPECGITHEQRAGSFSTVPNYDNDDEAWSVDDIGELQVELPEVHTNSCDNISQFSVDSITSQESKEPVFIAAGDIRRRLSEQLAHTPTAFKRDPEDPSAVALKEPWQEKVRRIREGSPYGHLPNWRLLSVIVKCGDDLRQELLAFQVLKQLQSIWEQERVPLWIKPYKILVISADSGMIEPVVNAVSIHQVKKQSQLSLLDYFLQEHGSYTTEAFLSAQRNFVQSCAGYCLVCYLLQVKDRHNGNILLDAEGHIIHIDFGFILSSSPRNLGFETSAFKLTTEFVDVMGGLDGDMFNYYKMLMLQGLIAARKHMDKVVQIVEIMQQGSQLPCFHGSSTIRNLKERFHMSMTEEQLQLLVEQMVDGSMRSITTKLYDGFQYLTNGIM
For test [8] the target is unchanged. The settings on record: at 1 µM.
The target of test [9] is Sphingosine kinase 1 (Homo sapiens) (UniProt Q9NYA1). The settings on record: at 0.1 µM.
Sphingosine kinase 1 (Homo sapiens), sequence (Q9NYA1 whole entry): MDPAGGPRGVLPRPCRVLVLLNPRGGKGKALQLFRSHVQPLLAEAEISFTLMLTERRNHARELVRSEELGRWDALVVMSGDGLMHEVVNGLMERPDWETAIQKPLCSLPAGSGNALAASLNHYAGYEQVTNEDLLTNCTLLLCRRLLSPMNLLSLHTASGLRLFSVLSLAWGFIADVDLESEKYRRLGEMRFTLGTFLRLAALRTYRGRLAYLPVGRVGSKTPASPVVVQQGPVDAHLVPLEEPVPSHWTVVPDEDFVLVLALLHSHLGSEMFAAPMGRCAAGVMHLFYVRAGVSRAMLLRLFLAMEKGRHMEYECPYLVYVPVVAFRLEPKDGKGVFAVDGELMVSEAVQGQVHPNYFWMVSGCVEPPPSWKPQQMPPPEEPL
The target is the same in test [10]. The settings on record: at 1 µM.
For test [11], the target named is T2, Sphingosine kinase 2 (Homo sapiens) (UniProt Q9NRA0).
T2 sequence (whole entry): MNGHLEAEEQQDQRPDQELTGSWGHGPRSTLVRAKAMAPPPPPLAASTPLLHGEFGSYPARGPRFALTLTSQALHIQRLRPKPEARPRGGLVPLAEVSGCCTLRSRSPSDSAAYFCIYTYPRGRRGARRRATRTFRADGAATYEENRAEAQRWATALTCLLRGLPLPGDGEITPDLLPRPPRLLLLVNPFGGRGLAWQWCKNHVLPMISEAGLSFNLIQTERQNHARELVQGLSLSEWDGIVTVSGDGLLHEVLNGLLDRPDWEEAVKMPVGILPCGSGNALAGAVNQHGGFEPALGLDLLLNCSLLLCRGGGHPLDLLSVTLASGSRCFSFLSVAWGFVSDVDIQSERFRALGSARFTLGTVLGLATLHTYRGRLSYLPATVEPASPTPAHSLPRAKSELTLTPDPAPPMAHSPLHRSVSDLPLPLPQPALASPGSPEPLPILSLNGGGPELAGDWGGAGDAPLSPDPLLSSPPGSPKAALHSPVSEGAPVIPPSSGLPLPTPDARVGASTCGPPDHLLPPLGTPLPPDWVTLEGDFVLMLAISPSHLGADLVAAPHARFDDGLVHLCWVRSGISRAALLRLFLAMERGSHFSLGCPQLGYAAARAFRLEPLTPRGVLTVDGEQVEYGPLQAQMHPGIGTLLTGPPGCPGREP
The settings on record: at 0.1 µM.

Test [12] addresses T2, Sphingosine kinase 2 (Homo sapiens). The settings on record: at 1 µM.
The target in test [13] is Casein kinase II subunit alpha (Homo sapiens) (UniProt P68400). The settings on record: at 0.1 µM.
Casein kinase II subunit alpha (Homo sapiens), sequence (P68400 whole entry, looked up): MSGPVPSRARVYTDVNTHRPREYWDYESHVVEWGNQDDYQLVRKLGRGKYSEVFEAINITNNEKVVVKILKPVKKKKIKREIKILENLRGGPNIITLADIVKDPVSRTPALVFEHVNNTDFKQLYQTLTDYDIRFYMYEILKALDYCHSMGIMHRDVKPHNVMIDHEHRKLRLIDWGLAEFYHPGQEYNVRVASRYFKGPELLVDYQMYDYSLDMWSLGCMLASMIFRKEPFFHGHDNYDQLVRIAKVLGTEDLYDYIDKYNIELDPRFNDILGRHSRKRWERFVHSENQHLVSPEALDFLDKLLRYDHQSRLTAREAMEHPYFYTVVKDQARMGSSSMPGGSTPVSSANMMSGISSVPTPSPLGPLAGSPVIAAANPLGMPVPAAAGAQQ
Test [14] has the same target. The settings on record: at 1 µM.
For test [15], the target named is T3, Inhibitor of nuclear factor kappa-B kinase subunit alpha (Homo sapiens) (UniProt O15111).
T3 sequence (whole entry): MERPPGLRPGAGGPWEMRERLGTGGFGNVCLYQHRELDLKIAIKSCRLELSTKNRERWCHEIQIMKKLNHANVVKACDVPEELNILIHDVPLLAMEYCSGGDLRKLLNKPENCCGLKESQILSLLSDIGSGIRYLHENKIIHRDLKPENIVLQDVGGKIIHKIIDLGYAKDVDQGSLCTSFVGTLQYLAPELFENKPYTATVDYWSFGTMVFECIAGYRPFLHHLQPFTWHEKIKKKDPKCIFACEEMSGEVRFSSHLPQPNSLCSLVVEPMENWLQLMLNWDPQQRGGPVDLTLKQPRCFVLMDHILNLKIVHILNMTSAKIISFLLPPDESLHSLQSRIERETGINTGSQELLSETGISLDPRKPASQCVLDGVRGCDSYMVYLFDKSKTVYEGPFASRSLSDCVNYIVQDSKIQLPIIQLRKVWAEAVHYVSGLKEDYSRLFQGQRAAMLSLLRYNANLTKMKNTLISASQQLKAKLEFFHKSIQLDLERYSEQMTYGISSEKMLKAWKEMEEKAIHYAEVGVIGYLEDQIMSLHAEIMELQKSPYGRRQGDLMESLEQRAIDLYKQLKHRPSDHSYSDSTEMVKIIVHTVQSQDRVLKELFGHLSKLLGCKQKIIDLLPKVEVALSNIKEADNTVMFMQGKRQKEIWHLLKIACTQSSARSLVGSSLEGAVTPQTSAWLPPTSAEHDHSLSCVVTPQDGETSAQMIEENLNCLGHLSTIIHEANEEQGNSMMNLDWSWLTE
The settings on record: at 0.1 µM.

Test [16] addresses T3, Inhibitor of nuclear factor kappa-B kinase subunit alpha (Homo sapiens). The settings on record: at 1 µM.
Test [17] addresses T4, Inhibitor of nuclear factor kappa-B kinase subunit beta (Homo sapiens) (UniProt O14920).
T4 sequence (whole entry): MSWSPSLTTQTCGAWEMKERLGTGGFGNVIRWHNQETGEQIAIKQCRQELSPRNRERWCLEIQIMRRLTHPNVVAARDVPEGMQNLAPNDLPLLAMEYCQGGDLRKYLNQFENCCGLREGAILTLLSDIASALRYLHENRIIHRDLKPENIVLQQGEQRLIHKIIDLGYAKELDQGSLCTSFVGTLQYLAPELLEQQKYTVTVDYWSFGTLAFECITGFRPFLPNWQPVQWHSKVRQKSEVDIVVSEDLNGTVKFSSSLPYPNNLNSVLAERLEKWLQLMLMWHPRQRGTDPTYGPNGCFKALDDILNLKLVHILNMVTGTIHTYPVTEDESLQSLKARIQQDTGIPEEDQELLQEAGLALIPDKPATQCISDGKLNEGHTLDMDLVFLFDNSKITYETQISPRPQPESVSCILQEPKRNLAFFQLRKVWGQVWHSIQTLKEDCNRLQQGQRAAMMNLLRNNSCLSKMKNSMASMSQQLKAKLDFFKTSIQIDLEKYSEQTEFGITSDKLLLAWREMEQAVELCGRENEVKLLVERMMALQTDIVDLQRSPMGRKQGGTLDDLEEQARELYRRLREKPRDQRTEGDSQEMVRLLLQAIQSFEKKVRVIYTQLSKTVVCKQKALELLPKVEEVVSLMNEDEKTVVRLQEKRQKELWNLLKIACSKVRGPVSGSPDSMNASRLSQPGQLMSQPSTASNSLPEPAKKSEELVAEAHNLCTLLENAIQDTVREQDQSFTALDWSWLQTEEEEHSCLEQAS
The settings on record: at 0.1 µM.

Test [18] addresses T4, Inhibitor of nuclear factor kappa-B kinase subunit beta (Homo sapiens). The settings on record: at 1 µM.
Test [19] has as its target T5, Inhibitor of nuclear factor kappa-B kinase subunit epsilon (Homo sapiens) (UniProt Q14164).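 Note: mean inhibition of IKKε reported, from the GSK PKIS dataset.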
T5 sequence (whole entry): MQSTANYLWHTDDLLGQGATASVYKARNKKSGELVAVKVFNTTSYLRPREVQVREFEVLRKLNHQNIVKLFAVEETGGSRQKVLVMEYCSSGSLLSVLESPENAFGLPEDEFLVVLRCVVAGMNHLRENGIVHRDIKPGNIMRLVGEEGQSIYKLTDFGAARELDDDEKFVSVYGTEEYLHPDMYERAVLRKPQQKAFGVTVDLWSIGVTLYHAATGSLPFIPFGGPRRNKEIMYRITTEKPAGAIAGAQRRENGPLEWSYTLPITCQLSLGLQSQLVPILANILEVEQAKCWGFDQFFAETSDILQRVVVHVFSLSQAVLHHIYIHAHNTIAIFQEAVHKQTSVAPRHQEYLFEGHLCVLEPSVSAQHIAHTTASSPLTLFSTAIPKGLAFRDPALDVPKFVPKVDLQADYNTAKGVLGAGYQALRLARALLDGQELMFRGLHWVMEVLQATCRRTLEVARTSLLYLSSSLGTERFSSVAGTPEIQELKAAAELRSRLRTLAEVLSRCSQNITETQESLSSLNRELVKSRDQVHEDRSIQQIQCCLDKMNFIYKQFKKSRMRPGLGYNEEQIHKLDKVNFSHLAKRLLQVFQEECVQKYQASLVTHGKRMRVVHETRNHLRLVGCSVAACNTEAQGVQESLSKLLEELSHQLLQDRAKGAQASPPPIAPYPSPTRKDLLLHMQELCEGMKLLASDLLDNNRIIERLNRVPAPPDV
The settings on record: at 0.1 µM.

The target of test [20] is T6, Mitogen-activated protein kinase 12 (Homo sapiens) (UniProt P53778).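 Note: values are averaged p38gamma kinase inhibition readings, compounds tested at 1 µM.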
T6 sequence (whole entry): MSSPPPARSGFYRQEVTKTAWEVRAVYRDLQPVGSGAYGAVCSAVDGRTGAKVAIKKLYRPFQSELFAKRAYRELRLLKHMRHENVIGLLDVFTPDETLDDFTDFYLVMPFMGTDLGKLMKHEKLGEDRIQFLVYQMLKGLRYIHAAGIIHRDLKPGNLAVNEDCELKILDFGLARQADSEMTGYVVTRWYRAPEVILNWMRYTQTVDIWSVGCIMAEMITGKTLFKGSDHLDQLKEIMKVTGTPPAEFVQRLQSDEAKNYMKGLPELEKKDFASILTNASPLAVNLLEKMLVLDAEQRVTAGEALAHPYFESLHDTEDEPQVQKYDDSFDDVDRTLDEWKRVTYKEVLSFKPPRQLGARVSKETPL
The settings on record: at 1 µM.

SRSF protein kinase 1 (Homo sapiens), sequence (Q96SB4 whole entry): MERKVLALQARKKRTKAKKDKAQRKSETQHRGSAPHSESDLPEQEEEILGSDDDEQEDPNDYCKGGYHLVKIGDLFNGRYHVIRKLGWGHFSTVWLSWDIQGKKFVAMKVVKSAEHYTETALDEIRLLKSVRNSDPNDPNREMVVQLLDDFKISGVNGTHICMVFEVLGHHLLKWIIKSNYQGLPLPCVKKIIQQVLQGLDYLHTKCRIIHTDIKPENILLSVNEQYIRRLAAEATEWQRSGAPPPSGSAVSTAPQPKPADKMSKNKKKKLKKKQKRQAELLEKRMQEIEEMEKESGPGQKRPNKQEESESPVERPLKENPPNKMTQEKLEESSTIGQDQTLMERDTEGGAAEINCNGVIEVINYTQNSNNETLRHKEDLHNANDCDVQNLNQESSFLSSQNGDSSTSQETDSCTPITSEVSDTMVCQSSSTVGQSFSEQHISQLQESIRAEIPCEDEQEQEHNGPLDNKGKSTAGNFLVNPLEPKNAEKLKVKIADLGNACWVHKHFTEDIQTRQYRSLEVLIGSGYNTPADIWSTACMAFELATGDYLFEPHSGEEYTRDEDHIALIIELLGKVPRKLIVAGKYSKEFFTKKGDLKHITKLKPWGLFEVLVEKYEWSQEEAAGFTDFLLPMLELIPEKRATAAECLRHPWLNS

Consider `Fc1ccc(-c2ncn(C3CCNCC3)c2-c2ccnc(Oc3ccc4c(c3)OCO4)n2)cc1`, for which the inhibition in [1] is -1.04%; in [2] it was 0.51%; in test [3], 4.23%; in test [4], 4.92%; in test [5] it was 0.82%; in test [6], 3.24%. Besides, the inhibition in test [7] was 2.26%; in test [8], 4.42%; in test [9] it was 1.03%; in [10], -2.26%; in test [11], -0.59%; in [12], 0%. Besides, the inhibition was found to be 11.3% in test [13]; 3.74% in [14]; 5% in [15]; 9.09% in [16]; 6.93% in test [17]; 8.89% in test [18]. Moreover, the inhibition in test [19] is 7.17%.
Regarding `c1ccc(Oc2ccc(Nc3ncc(-c4ccccc4)o3)cc2)cc1`, the inhibition in test [20] is 1.07%; in [1], -0.83%; in [2], 0.96%; in test [3], 4.13%; in [4], 5.69%; in test [5] it was 6.64%. Moreover, the inhibition in test [6] stood at 7.88%; in test [7], 2.11%; in test [8] it was 4.73%; in test [9] it was 0.41%; in [10] it was 0.89%; in [11], 3.77%. Also, the inhibition in test [12] is -0.07%; in test [13], 3.77%; in [14] it was 5.82%; in test [15] it was 5.9%; in test [16] it was -0.96%; in test [17], 1.69%. In addition, the figures for the inhibition in [18] and in test [19] were -1.75% and 1.29%, respectively.
As to `Cc1ccc(NC(=O)c2ccoc2)cc1-c1ccc(C(=O)NCC2CC2)cc1`, the inhibition in [20] is 1.97%; in test [1], -1.34%; in test [2], -0.85%; in [3] it was 2.81%; in test [4], 3.57%; in test [5], 1.77%. Besides, the inhibition was 2.51% in test [6]; 1.89% in [7]; -1.62% in [8]; 0% in test [9]; -2.32% in test [10]; 0.42% in [11]. Further, the inhibition is -0.05% in test [12]; 2.64% in test [13]; 1.38% in test [14]; 0.11% in test [15]; 7.23% in test [16]; 3.9% in test [17]. Also, the inhibition in test [18] stood at 3.86%; in test [19] it was 3.64%.
